Source: paper PMC4336329 (PLoS ONE, 2015)
Screen size: about 310,000 compounds; about 14,000 (4.5%) showed an effect of 50% or more. The effect is printed as a negative number. This excerpt belongs to a sample that is enriched for strong results.

Target: human ether-à-go-go-related gene (hERG) potassium channel (human, UniProt Q12809)
Test: primary screen, population patch clamp on CHO cells stably expressing hERG; higher = less effect of the substance
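Further: peak tail current of the secondary pulse compared with the same well before compound.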

Chain of human ether-à-go-go-related gene (hERG) potassium channel (Q12809 whole entry, looked up): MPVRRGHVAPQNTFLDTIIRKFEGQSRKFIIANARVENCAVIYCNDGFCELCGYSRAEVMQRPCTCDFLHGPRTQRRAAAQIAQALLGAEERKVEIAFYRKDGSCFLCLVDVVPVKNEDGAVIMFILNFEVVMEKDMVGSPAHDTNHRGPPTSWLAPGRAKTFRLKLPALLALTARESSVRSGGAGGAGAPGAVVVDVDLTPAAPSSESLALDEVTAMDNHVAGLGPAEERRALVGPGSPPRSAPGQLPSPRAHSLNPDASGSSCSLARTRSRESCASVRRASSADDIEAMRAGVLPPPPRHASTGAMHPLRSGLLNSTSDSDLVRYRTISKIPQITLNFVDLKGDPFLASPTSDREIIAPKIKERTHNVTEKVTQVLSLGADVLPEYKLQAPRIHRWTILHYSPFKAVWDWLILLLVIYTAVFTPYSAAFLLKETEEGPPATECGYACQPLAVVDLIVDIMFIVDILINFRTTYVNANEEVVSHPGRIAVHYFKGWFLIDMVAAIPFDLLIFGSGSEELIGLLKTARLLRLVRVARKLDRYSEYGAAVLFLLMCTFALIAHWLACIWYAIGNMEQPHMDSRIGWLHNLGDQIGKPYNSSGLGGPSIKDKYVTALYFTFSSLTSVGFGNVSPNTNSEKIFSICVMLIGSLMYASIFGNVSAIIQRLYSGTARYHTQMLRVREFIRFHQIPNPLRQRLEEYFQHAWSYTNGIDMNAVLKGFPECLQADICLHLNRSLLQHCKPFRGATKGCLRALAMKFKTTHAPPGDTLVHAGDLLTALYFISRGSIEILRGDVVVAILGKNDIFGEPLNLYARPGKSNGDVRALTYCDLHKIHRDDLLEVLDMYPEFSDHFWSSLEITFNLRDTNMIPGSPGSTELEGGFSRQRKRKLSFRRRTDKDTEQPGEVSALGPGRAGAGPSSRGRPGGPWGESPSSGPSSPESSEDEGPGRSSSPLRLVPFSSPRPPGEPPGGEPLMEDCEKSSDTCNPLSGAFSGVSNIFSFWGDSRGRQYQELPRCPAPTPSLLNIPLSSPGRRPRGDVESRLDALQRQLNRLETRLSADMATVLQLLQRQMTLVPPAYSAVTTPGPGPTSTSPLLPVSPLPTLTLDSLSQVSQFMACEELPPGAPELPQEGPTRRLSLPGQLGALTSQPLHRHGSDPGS

| SMILES | hERG current change (%, negative = inhibition) at 10uM [%] |
| --- | --- |
| O=C(Cn1cc2c(n1)CCCCC2)N1CCCCC1 | 2.46 |
| NCCNc1cc(N2CCCC2)ccc1[N+](=O)[O-] | 4.66 |
| Cc1ccc(NC(=O)c2cccc(S(=O)(=O)N3CCN(c4ccccc4)CC3)c2)nc1 | -1.19 |
| CC(OC(=O)Cc1c(F)cccc1Cl)C(=O)NC1(C#N)CCCCC1 (stereo not drawn) | -22.4 |
| Cc1ccc(NC(=O)Nc2c(Cl)cccc2Cl)cn1 | 14 |
| CCOC(=O)N1CCc2c(sc(NC(=O)Cc3ccccc3)c2C(=O)c2ccc(OC)cc2)C1 | 13.7 |
| CCOC(=O)c1cccc(NC(=O)CSc2nnc(-c3ccncc3)n2CCCOC)c1 | -50.4 |
| N#CCc1cc2ccc3cccc4ccc(c1)c2c34 | 16.2 |
| O=C(CN1C(=O)c2ccccc2C1=O)Nc1cc(C(=O)O)cc(C(=O)O)c1 | 7.72 |
| Cc1ccc(COC(=O)c2cc([N+](=O)[O-])ccc2N2CCOCC2)cc1 | -53.7 |
| Cc1nnc(NC(=O)CN2CCN(Cc3ccc(F)cc3Cl)CC2)s1 | 8.45 |
| Cc1cc(C(=O)CSc2ncccn2)c(C)n1-c1cccc(F)c1 | -5.48 |
| COc1ccc(C)cc1Nc1n[n+](-c2ccccc2)c(-c2cc([N+](=O)[O-])cc(OC)c2O)s1.[Cl-] | 6.15 |
| COc1ccc2c(c1)c(C(O)CN1CCC(Cc3ccccc3)CC1)c(C)n2C (stereo not drawn) | -71 |
| O=C(CSc1ccccn1)NCc1ccc2c(c1)OCO2 | 3.5 |
| COc1ccc(-c2c[n+](CC(=O)c3ccccc3)c3n2CCCCC3)cc1.[Br-] | 11.7 |
| c1ccc2c(CN3CCCCC3)c[nH]c2c1 | -38 |
| Cc1ccc(NC(=O)CS(=O)(=O)c2cn(CC(=O)N3CCOCC3)c3ccccc23)cc1 | -0.0981 |
| Cc1cc(C)cc(NC(=O)C(OC(=O)c2cc[n+]([O-])cc2)c2ccccc2)c1 (stereo not drawn) | -74 |
| Cc1cccc(OCCn2c(NC(=O)c3ccco3)nc3ccccc32)c1 | 12.5 |
| CCOc1ccccc1C(=O)OCC(=O)NCC1CCCCC1 | -7.31 |
| COc1ccccc1-c1nnc2sc(COc3ccc(F)cc3)nn12 | -74 |
| Cc1ccc(F)cc1NC(=O)c1ccc(NS(=O)(=O)c2ccc(Br)s2)cc1 | -70 |

| SMILES | hERG current change (%, negative = inhibition) at 10uM [%] |
| --- | --- |
| O=C(NCCCCc1ccccc1)C12CN(Cc3ccccc3)CC1C(c1cccc([N+](=O)[O-])c1)=NO2 (stereo not drawn) | -6.27 |
| C/C(=N\Nc1nncc2ccccc12)c1ccc(OCC(=O)N(C)C)cc1 | 8.27 |
| O=C(Cc1ncn[nH]1)NCCc1ccccc1 | -3.77 |
| Cc1cccc(Nc2ccccc2C(=O)O)c1C | 2.88 |
| Cc1ccc(CNC(=O)C2CCC(=O)N(CCc3ccc(Cl)cc3)C2)s1 (stereo not drawn) | -69.4 |
| COc1cc2nc(CN3CCN(C(c4ccccc4)c4ccccc4)CC3)[nH]c(=O)c2cc1OC | 1.59 |
| C=CCNC(=O)C(C)Sc1ccc(Cl)cc1 (stereo not drawn) | 0.00948 |
| CCc1nnc(NC(=O)CN2C(=O)NC3(CC(C)CC(C)(C)C3)C2=O)s1 (stereo not drawn) | 7.29 |
| Cc1nc2ccc(NC(=O)Cc3cccs3)cc2s1 | 11 |
| COc1ccc(/C=N/NC(=O)c2cccc([N+](=O)[O-])c2)cc1OC | 5.28 |
| O=S(=O)(Nc1cccc(-c2ccc(N3CCOCC3)nn2)c1)c1cc(Cl)ccc1Cl | -26.8 |
| O=C1OCCC1Sc1nnc(-c2ccccc2Cl)n1Cc1ccccc1 (stereo not drawn) | 2.19 |
| CC(C)(C)c1ccc(C(=O)N2CCN(CCNC(=O)C(=O)NCc3ccccc3)CC2)cc1 | -57 |
| COc1ccccc1CNC(=O)c1cnn2c(C(F)F)cc(C)nc12 | -26.4 |
| COc1ccccc1NS(=O)(=O)c1cc2c(cc1C)NC(=O)CO2 | -7.43 |
| CCn1c(SC)nnc1-c1nnc(SC)n1CC | -7.09 |
| Clc1ccc2oc(-c3cccnc3)nc2c1 | -14.9 |
| Cc1nc(SCCOc2ccccc2F)[nH]c(=O)c1Cc1ccccc1 | 46.9 |
| COc1ccc(C)cc1NC(=O)CN1CCN(S(=O)(=O)c2ccc(Br)cc2)CC1 | -30.5 |
| COc1ccc(-c2cc(C(=O)N/N=C(\C)c3cccnc3)c3ccccc3n2)c(OC)c1 | 1.6 |
| O=C(c1ccc(-c2ccc([N+](=O)[O-])cc2)o1)N1CCN(S(=O)(=O)c2cccs2)CC1 | -27.3 |
| CN(C)S(=O)(=O)n1cc(/C=C(\NC(=O)c2ccccc2Cl)C(=O)N2CCOCC2)c2ccccc21 | -7.07 |
